Laboratory results from PubChem BioAssay (NCATS).
“And” between values parts separate entries of the source, which are not always exact repeats. Identical values can stand only once. Inconclusive results are not listed. A call without a number means that no potency is given here. The source made the active and inactive calls. Calls follow the shape of the dose curve; as a rule, active = well fitted cell-killing curve with a large enough effect; inconclusive = small, poorly fitted or top-dose-only effect, or effect the other way; inactive = no such curve, though single readings can be large or run the other way.

Assay: Viability qHTS for spleen associated tyrosine kinase inhibitor (SYKi) naive MV4-11 cells (AID 1963823); also: nearly all actives have a fitted effect of over 40% in size
Conditions: MV4-11 AML viability, CellTiter-Glo luminescence, 72 h; series mostly up to 45 µM
From the text: Department of Medicine, Hematology/Oncology
University Hospital Frankfurt, Germany.
Trials have shown promising clinical activity of the selective SYK inhibitor entospletinib in patients with high expressing HOXA9/MEIS1 acute leukemias. As the development of resistance mechanisms is a common problem in the use of targeted drugs, we performed a chemical library screen to identify drug sensitivities in SYK inhibitor resistant AML cells. […] Glucocorticoids are potent immunosuppressants which work in part by inhibiting the transcription of cytokine genes.
Described herein is a viability screen to look for activity in the SYK inhibitor naive cell line against four NCATS compound libraries (MIPE 5.0, NPC, NPACT, and Kinase) totaling 11372 compounds. Active hits were reacquired for confirmation and further secondary assay testing.
SEQUENCE No. (e.g., 1, 2, 3, etc.); […] (e.g., Cells, Incubation, Reagent, etc.); VALUE; DESCRIPTION.
1; Media; 2uL; white, solid-bottom Corning assay plate.
2; Compounds; 23nL; Echo acoustic dispenser.
3; Cell; 5uL; 500 cells per well.
4: Incubation; 72hr; 37 C, 5% CO2, 95% humidity.
5; Reagent; 3uL; CellTiter-Glo reagent (Promega).
6; Incubation; 10min; room temperature.
7; Detection; Luminescence; ViewLux plate reader (PerkinElmer).
NOTES (numbers refer to Sequence numbers above
1. Quantitative high-throughput screening (qHTS) of small molecule compounds was conducted on naive SYKi MV4-11 cell line.
2. Twenty-three nanoliter of small molecule compounds were added to each assay plates using the Echo acoustic dispenser (Beckman Coulter).
3. Cells were seeded into the assay plates at a final density of 500 cells in 5uL of media per well using the Multi-drop Combi dispenser.
4. Plates were covered with stainless steel gasketed lids and incubated for 72 hours at standard cell culture conditions.
5. Viability was assessed by adding 3uL of CellTiter-Glo detection reagent (Promega).
6. Plates were covered with gasket lids and incubated for 10 minutes at room temperature.
7. Luminescence was measured on a ViewLux plate reader (PerkinElmer).
Potency is read from the fitted curve at half-maximal effect.

Row | Structure (SMILES) | Potency | viability (% of control)
1 | CC[C@H]1C2CC3[C@@H]4N(C)c5ccccc5[C@]45C[C@@H]([C@H]2[C@H]5O)N3[C@@H]1O | inactive | –
2 | CC(C)[C@H]1OC(=O)[C@H](Cc2ccccc2)N(C)C(=O)[C@@H](C(C)C)OC(=O)[C@H](Cc2ccccc2)N(C)C(=O)[C@@H](C(C)C)OC(=O)[C@H](Cc2ccccc2)N(C)C1=O | 3850 nM (active) | –
3 | CCOC(=O)CC(SP(=S)(OC)OC)C(=O)OCC (stereo not given) | inactive | –
4 | O=C1N[C@@H](Cc2ccccc2)CN2CCCC[C@@H]12 | inactive | –
5 | CC12CCC3C(CCC4(O)CC(O)CCC34C=O)C1(O)CCC2C1=CC(=O)OC1 (stereo not given) | 366 nM (active) | –
6 | C[C@]12CC[C@H](O)C[C@H]1CC[C@@H]1[C@@H]2[C@H](O)C(=O)[C@]2(C)[C@@H](c3ccc(=O)oc3)CC[C@]12O | 10.3 nM (active) | –
7 | O=C(CCCN1CCC2(CC1)C(=O)NCN2c1ccccc1)c1ccc(F)cc1 | inactive | –
8 | Oc1ccc(Cl)cc1 | inactive | –
9 | NCCc1cc(O)c(O)cc1O | inactive | –
10 | CCN(CC)C(C)C(=O)c1ccccc1 (stereo not given) | inactive | –
11 | COc1cc2c(cc1F)C(c1ccccc1Cl)=Nc1c(n[nH]c1C)N2 | 517 nM (active) | –
12 | CCC(C)C(C)(COC(N)=O)COC(N)=O (stereo not given) | inactive | –
13 | C=CCN1C[C@H](C)N([C@H](c2ccc(C(=O)N(CC)CC)cc2)c2cccc(OC)c2)C[C@H]1C | inactive | –
14 | O=c1cccc2n1CC1CNC[C@H]2C1 | inactive | –
15 | COP(=O)(OC)C(O)C(Cl)(Cl)Cl (stereo not given) | inactive | –
16 | CC(C)NCC(O)c1ccc([N+](=O)[O-])cc1 (stereo not given) | inactive | –
17 | CC1=CC2/C=C(\C)CCC(O)C(O)/C=C/C(=O)OC23C(=O)NC(CC(C)C)C3C1C (stereo not given) | 7960 nM (active) | –
18 | CCCCCCC(C)(C)c1cc(O)c2c(c1)OC(C)(C)C1CC=C(CO)C[C@H]21 (stereo not given in full) | 1180 nM (active) | –
19 | Cc1nnc2n1-c1sc(CCC(=O)N3CCOCC3)cc1C(c1ccccc1Cl)=NC2 | inactive | –
20 | COC1CC(OC2CCC3(C)C(CCC4C3CCC3(C)C(C5=CC(=O)OC5)C(OC(C)=O)CC43O)C2)OC(C)C1OC1OC(CO)C(O)C(O)C1O (stereo not given) | 769 nM (active) | –

Row | Structure (SMILES) | Potency | viability (% of control)
21 | NCc1cccnc1 | inactive | –
22 | C[C@@H]1O[C@@H](O[C@H]2C[C@@H](O)[C@]3(CO)[C@H]4[C@H](O)C[C@]5(C)[C@@H](C6=CC(=O)OC6)CC[C@]5(O)[C@@H]4CC[C@]3(O)C2)[C@H](O)[C@H](O)[C@H]1O | 119 nM (active) and 79.6 nM (active) and 46.8 nM (active) | –
23 | ClC1=C(Cl)C2(Cl)C(CBr)CC1(Cl)C2(Cl)Cl (stereo not given) | inactive | –
24 | C=C1[C@@H](C)[C@H]2[C@H](Cc3ccccc3)NC(=O)[C@]23OC(=O)/C=C/C(=O)CCC[C@@H](C)C/C=C/[C@H]3[C@@H]1O | 920 nM (active) | –
25 | c1cncc(OC[C@@H]2CCN2)c1 | inactive | –
26 | C=C1C[C@]2(O)[C@@]3(C)CCC(=O)C(C)(C)C3=C(O)C(=O)[C@@]2(C)[C@@H]2C(=O)O[C@@](C)(C(=O)OC)C(=O)[C@@]12C | inactive | –
27 | O=C(O)CCCCCCNC1c2ccccc2CCc2ccccc21 | 473 nM (active) | –
28 | CO[C@H]1CCC(O[C@H]2C[C@H]([C@]3(C)CC[C@]4(C[C@H](O)[C@@H](C)[C@@H]([C@@H](C)/C=C(\C)C(=O)[C@H](C)C[C@H](C)C(=O)O)O4)O3)O[C@]3(O[C@@H]([C@H]4O[C@@](O)(CO)[C@H](C)C[C@@H]4C)C[C@@H]3C)[C@@H]2C)O[C@@H]1C (stereo not given in full) | 166 nM (active) | –
29 | COC[C@@H](NC(C)=O)C(=O)NCc1ccccc1 | inactive | –
30 | CC(C)=CC1C(C(=O)OCN2C(=O)C3=C(CCCC3)C2=O)C1(C)C (stereo not given) | inactive | –
31 | CC[C@@]1(O)C(=O)OCc2c1cc1n(c2=O)Cc2cc3c(OC)cccc3nc2-1 | 14.3 nM (active) | –
32 | c1ccc2c(c1)Sc1ccccc1N2CC1CN2CCC1CC2 (stereo not given) | 26600 nM (active) | –
33 | CN1C(=O)COc2c(C(=O)NC3CN4CCC3CC4)cc(Cl)cc21 (stereo not given) | inactive | –
34 | Nc1ccn(C[C@@H](CO)OCP(=O)(O)O)c(=O)n1 | – | 57.6% [at 9.25 µM] (inactive)
35 | CN1CCC(N(Cc2ccccc2)c2ccccc2)CC1 | inactive | –
36 | CN1CCc2cc3c(cc2C1C1OC(=O)c2c1ccc1c2OCO1)OCO3 (stereo not given) | inactive | –
37 | C[C@]12C/C(=C/O)C(=O)C[C@@H]1CC[C@@H]1[C@@H]2CC[C@@]2(C)[C@H]1CC[C@]2(C)O | 18800 nM (active) | –
38 | COc1cc(CC(C)N)c(OC)cc1Br (stereo not given) | 12700 nM (active) | –
39 | C=C(C)C(=O)O[C@H]1[C@@H]2[C@H](C)C(=O)O[C@@H]2C[C@@H](C)[C@@H]2C=CC(=O)[C@]21C | 1430 nM (active) | –
40 | O=S(=O)(F)Cc1ccccc1 | inactive | –
